Assay outcomes (PubChem)
This is a sample that favours compounds with a hit; in the whole collection about 11% have one here.
Luciferase inh: blocks purified firefly luciferase enzyme activity; AID 1347043; P08659; 2.5% of 76,000 active; purified P. pyralis luciferase, luminescence, biochemical; Potency, µM (top dose mostly 115 µM), usual class: inhibitors; further: nearly all actives have a fitted effect of over 65% in size
Target sequence (P08659 whole entry, looked up): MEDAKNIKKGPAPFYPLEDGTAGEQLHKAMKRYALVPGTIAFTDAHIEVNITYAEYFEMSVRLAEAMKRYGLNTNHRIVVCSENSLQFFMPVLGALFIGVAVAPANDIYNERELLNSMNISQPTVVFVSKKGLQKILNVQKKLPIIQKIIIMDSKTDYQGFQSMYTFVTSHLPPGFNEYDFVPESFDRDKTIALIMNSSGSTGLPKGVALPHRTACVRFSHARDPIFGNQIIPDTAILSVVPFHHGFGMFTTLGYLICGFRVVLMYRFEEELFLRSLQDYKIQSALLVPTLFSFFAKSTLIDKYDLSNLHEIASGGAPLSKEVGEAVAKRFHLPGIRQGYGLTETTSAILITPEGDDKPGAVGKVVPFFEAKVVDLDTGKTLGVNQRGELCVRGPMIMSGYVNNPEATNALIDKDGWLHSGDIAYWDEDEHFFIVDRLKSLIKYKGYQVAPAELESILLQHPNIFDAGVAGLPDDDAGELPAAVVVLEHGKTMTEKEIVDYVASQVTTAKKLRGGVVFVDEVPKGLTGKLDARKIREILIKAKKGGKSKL
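Purified 10nM P. pyralis luciferase with 10uM D-luciferin and 10uM ATP in 50mM Tris acetate pH 7.5, 10mM Mg acetate, 0.01% Tween-20, 0.05% BSA. qHTS titration; luminescence read by CCD imager.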
3T3 cytotox: NIH 3T3 cell cytotoxicity; NIH 3T3 viability, CellTiter-Glo ATP luminescence, 48-72 h; Potency, µM (top dose mostly 96.7 µM), inactives show at the highest dose activity change, negative = cytotoxicity, usual class: inhibitors; 4.3% of 94,000 active; further: nearly all actives have a fitted effect of over 55% in size
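Viability of NIH 3T3 cells after 48 or 72 hr compound treatment at 37 °C was assessed by CellTiter-Glo, with luminescence imaged following a 10 min room-temperature step.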
NPR1 antag: blocks ANP-stimulated signaling of human Npr1 receptor | AID 1347048 | Potency, µM (highest dose often 46.3 µM), for inactives: top-dose activity change, negative = inhibition, usual class: inhibitors | 1.6% of 76,000 active | HEK293 hNpr1 GloSensor cGMP, ANP-stimulated luminescence | P16066; calls by dose curve; further: nearly all actives have a fitted effect of over 60% in size
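HEK293 cells stably expressing human Npr1 and cGMP GloSensor pGS-40F, loaded 2 h with 2% GloSensor reagent, given compound 30 min at room temperature. Luminescence read before and 20 min after 0.1 nM hNppA.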
HEK293 tox: HEK 293 cell cytotoxicity; HEK 293 viability, ATP luminescence (CellTiter-Glo), 48-72 h; Potency, µM (highest dose often 115 µM), without a hit: at the highest dose activity change, negative = cytotoxicity, hits mostly inhibitors; 6.6% of 94,000 active; AID 1345083; further: nearly all actives have a fitted effect of over 60% in size
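Viability of HEK 293 cells, plated at 250 cells/well, was judged by cellular ATP after compound treatment for 48 or 72 hr. Luminescence was imaged 10 min after CellTiter-Glo addition at room temperature.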
* marks the source's active call; other numbers are inactive results; i = inactive; ? = inconclusive; · = not tested or not shown; ! = a repeat was not active; [ ] = another dose, or the depositor's remark. Unless noted, the call rests on the fitted dose curve; in most records, active means well fitted curve in the direction sought with a large enough effect; inconclusive means small, poorly fitted or top-dose-only effect, or another doubt; inactive means no such curve, though single readings can be large; an effect the other way counts as inactive or inconclusive. On the % scale 0 is the no-effect control and ±100 the full control effect; potency means the concentration at half of the fitted maximal effect.

SMILES	Luciferase inh	3T3 cytotox	NPR1 antag	HEK293 tox
O=C(CN1CCCc2nc(-c3ccncc3)ncc2C1=O)NCCCN1CCCC1=O	i	-17.6%	-2.1%	-4.7%
CCn1nc(CC(C)C)cc1C(=O)N(C)Cc1cccc(-n2cccn2)c1	i	?	-15.2%	50.1µM*
CCN1c2cc(C(=O)Nc3ccc(OC)c(Cl)c3)ccc2C(=O)N2CCCCCC21 (stereo not drawn)	i	?	-21.6%	11.2µM*
CCOCCCNC(=O)c1ccccc1-c1ccc(OC)nn1	·	-8.8%[138 µM]	·	3.1%[172 µM]
CN1CCN(C(=O)c2ccc(-c3ccc(N4CCSCC4)nc3)cc2)CC1	35.5µM*	?	-28.6%	?
Cc1nn(-c2ccc(C(C)(C)C)cc2)c(C)c1[C@@H]1C=C[C@@H](NC(=O)CC2(CC(=O)O)CCCC2)C1	i	?	-0.1%	-8.9%
CNC(=O)c1cc(C)nc2onc(C3CCCN(C(C)=O)C3)c12 (stereo not drawn)	·	-0.9%[138 µM]	·	i
CNC(=O)c1cc(C)nc2onc(C3CCCN(C(=O)Cc4cccc(Cl)c4)C3)c12 (stereo not drawn)	·	-21.6%	·	-7.3%
c1cc(-c2n[nH]c(CNC3CCC4(CCNCC4)CC3)n2)ccn1	i	-6.7%	10.6%	-1.4%
COc1ccc(-c2ccc(C(=O)NCc3cccc(C(F)(F)F)c3)cc2)nn1	·	-18.1%	·	-17.2%
COc1ccc(C(=O)N2CCCn3nc(C)c(-c4ccccc4-c4ccccc4)c32)cc1	i	?	-21.8%[70.6 µM]	35.5µM*
COc1ccc(-c2ccc(C(=O)NC(C)C)c(Cl)c2)nn1	·	?	·	-27.8%[172 µM]
O=C(NCCc1nc(-c2ccccc2)cs1)c1ccc2nccn2c1	i	?	-17.5%	39.8µM*
Cc1cccc(CN2CCc3nc(C(=O)NCc4ccccc4)oc3CC2)c1	i	?	-26.6%[70.6 µM]	?
COCCNC(=O)c1cc(C2CC2)nc2c1c(C1CCNC1)nn2C (stereo not drawn)	·	-8.1%	·	-7.8%
O=C(Nc1ccc(Cl)cc1)N1CCCN(c2ccc3nnc(-c4ccccc4)n3n2)CC1	·	28.2µM*	·	?
CC1=C[C@@H](CNc2ccccn2)[C@H](C(C)C)C[C@H]1Cc1nnc(-c2cncn2C)o1	i	?	-13.9%[70.6 µM]	63.1µM*
COc1ccc(N2CCN(c3cc(C4CC(N)C4)nc(N)n3)CC2(C)C)cc1 (stereo not drawn)	i	22.4µM*	-23.7%	22.4µM*
Cc1cc(=O)n(CC(=O)Nc2ccc(C)c(F)c2)c(N(C)Cc2ccccc2)n1	i	?	?	?
O=C1CCNc2ccccc2CN1C1CCCC1	·	?	·	-10.8%
O=C(C1CCCN(Cc2cccc(-c3cccs3)c2)C1)N1CCCC1 (stereo not drawn)	·	?	·	70.8µM*
Cc1nn(-c2ccccc2)c2c1C(C)N(C1CN(C(=O)c3ccc(Cl)cc3)C1)C2=O (stereo not drawn)	·	-11.6%	·	-27.3%
CCOc1ccc(NC(=O)c2cc3c(N4CCSCC4)nc(C)cn3n2)cc1	i	-17.3%	7.6%	-10.3%
O=C(c1ccccc1Cl)N1CCCC(C(=O)N2CCC(N3CCOCC3=O)CC2)C1 (stereo not drawn)	·	-17.0%	·	-0.7%
O=C([C@H]1C[C@H](Oc2cccnc2)CN1C(=O)CCc1c[nH]c2ccccc12)N1CCOCC1	i	-16.7%	-8.3%	0.0%
SMILES	Luciferase inh	3T3 cytotox	NPR1 antag	HEK293 tox
Cc1nn(CCC#N)c(C)c1[C@@H]1C=C[C@@H](NS(=O)(=O)c2cccs2)C1	i	44.7µM*	-3.1%[70.6 µM]	-9.2%[172 µM]
CC(C)C(=O)NC1CCCN(c2ccc3nnc(-c4ccccc4)n3n2)C1 (stereo not drawn)	·	-31.5%	·	-22.8%
Cc1ccc(CN2CCC3(CC2)CC(=O)N(c2ccccc2)c2ccccc2O3)cc1	i	39.8µM*	6.9%	31.6µM*
Cc1cc(Cn2cc3c4c(cccc42)[C@H](CC(C)C)N[C@H](C(=O)NCCN2CCCC2)C3)no1	i	22.4µM*	-7.0%	28.2µM*
CC(=O)NC1CCN(Cc2cccc(-c3cccc(C)c3)c2)CC1	·	100µM*	·	?
O=C(NCC(F)F)C1CCCN(Cc2cccc(-c3cccs3)c2)C1 (stereo not drawn)	·	?	·	89.1µM*
Cc1ccccc1Cc1c(C)nc2c(C(=O)NCCc3noc(-c4ccncc4)n3)cnn2c1C	i	?	3.6%	44.7µM*
CC1CCN(C(=O)CC(c2ccc(Cl)cc2)c2cn(C)c3ccccc23)CC1 (stereo not drawn)	i	?	-13.0%	?
Cc1ccc(C(CC(=O)N2CCCCC2)c2cn(C)c3ccccc23)cc1 (stereo not drawn)	i	?	-17.6%	50.1µM*
C[C@@H]1CN(C(=O)c2cnc3c(O)cccn3c2=O)CC[C@@]1(O)C1CCC1	i	?	-0.9%	?
Cc1cc(F)ccc1OC1CNC1	·	-9.2%[174 µM]	·	-14.9%[230 µM]
O=C1Cc2c(-c3ccccc3OCc3ccccc3)n[nH]c2CN1CCOc1ccccc1	i	?	-17.8%	?
C=CCN1CCN(Cc2cccc(OCC(O)CN(C)C3CCCCC3)c2)CC1 (stereo not drawn)	i	-21.0%	0.7%	?
COc1cccc(-c2cc(C(=O)NCc3ccc(C(F)(F)F)cc3)c3cnn(C)c3n2)c1	·	-11.2%	·	-8.1%
O=C(NCc1cccnc1)C1CCc2nnc(C3CCN([S+](=O)([O-])c4ccccc4Cl)CC3)n21 (stereo not drawn)	·	-18.1%	·	-18.8%
COc1ccc(Nc2ccnc(N3CCC(NC(=O)c4ccc(C)cc4)CC3)n2)cc1	·	-29.5%	·	?
Cc1oc(C(O)c2ccccc2)nc1C(=O)Nc1ccc(C(=O)Nc2ccccc2)cc1 (stereo not drawn)	?	44.7µM*	?	31.6µM*
O=C(N[C@H]1CO[C@H]2[C@@H]1OC[C@@H]2n1nnnc1Oc1ccccc1)c1cncnc1	i	i	5.2%[70.6 µM]	-0.6%[172 µM]
O=C1CN(C(=O)c2csc3nc(-c4ccc(C(F)(F)F)cc4)cn23)CCCN1	7.94µM*	?	?	44.7µM*
COc1ccccc1-c1ccc(CN2CCCCC2C(=O)NCc2cccc(F)c2)cc1 (stereo not drawn)	·	?	·	31.6µM*!
CCCNC(=O)c1coc(COc2ccc3c(c2)C(c2ccc(C)cc2)N(C(=O)C2CC2)CC3)n1 (stereo not drawn)	i	?	-8.1%	?
COc1cccc(-c2cc(C3CCN(C(=O)Nc4cc(C)cc(C)c4)CC3)[nH]n2)c1	i	?	-18.7%	39.8µM*
C[C@H]1[C@@H]2[C@@H](O)C([C@H](C)C(=O)NC3CCCCC3)CC[C@@]2(C)CC[C@@H]1NC(=O)C1CCCCC1 (stereo partly drawn)	i	-26.4%	-0.9%	-22.3%
CCCn1cc(-c2ccnc(NCc3c(F)ccc(C)c3F)n2)c(C)n1	i	?	1.1%	50.1µM*
